Source: PubChem BioAssay AID1159580 (chemical genetic matrix, 2015)
The whole screen tested about 5,500 compounds, of which about 2,000 (36%) were called active. About 18% were inconclusive and are not listed. Rule as the data show it: active = normalized growth mostly below about 0.91 (no sharp cut-off); inconclusive = no clear call, values can overlap the other calls; inactive = mostly above about 0.92. This is one part of the list.

Assay: chemical genetic growth profiling, strain panel (AID 1159580);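 also: tested at 20 µM; growth read once vehicle control cultures reached saturation at 30 °C; 1 = growth at the plate median or of vehicle wells; lower values mean less growth of the strain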
Conditions: S. cerevisiae deletion strains, growth OD
[1] = locus YAR019C, strain CDC15, stronger effect = lower value
[2] = locus YBL105C, strain PKC1, stronger effect = lower value
[3] = locus YBR135W, strain CKS1, stronger effect = lower value
[4] = locus YBR136W, strain MEC1, stronger effect = lower value
[5] = locus YBR160W, strain CDC28, stronger effect = lower value
[6] = locus YDL017W, strain CDC7, stronger effect = lower value
[7] = locus YDL028C, strain MPS1, stronger effect = lower value
[8] = locus YDL101C, strain DUN1, stronger effect = lower value
[9] = locus YDL108W, strain KIN28, stronger effect = lower value
[10] = locus YDL132W, strain cdc53, stronger effect = lower value
[11] = locus YDL214C, strain PRR2, stronger effect = lower value
[12] = locus YDR052C, strain DBF4, stronger effect = lower value
[13] = locus YDR054C, strain cdc34, stronger effect = lower value
[14] = locus YDR226W, strain ADK1, stronger effect = lower value
[15] = locus YDR477W, strain SNF1, stronger effect = lower value
[16] = locus YER123W, strain YCK3, stronger effect = lower value
[17] = locus YER133W, strain GLC7, stronger effect = lower value
[18] = locus YFL009W, strain cdc4, stronger effect = lower value
[19] = locus YFL029C, strain CAK1, stronger effect = lower value
[20] = locus YFR003C, strain YPI1, stronger effect = lower value
[21] = locus YFR019W, strain FAB1, stronger effect = lower value
[22] = locus YFR028C, strain CDC14, stronger effect = lower value
[23] = locus YGR040W, strain KSS1, stronger effect = lower value
[24] = locus YGR052W, strain FMP48, stronger effect = lower value
[25] = locus YGR092W, strain DBF2, stronger effect = lower value
[26] = locus YHR030C, strain SLT2, stronger effect = lower value
[27] = locus YHR079C, strain IRE1, stronger effect = lower value
[28] = locus YHR082C, strain KSP1, stronger effect = lower value
[29] = locus YHR205W, strain SCH9, stronger effect = lower value
[30] = locus YIL147C, strain SLN1, stronger effect = lower value
[31] = locus YJL095W, strain BCK1, stronger effect = lower value
[32] = locus YJL157C, strain FAR1, stronger effect = lower value
[33] = locus YJR016C, strain ILV3, stronger effect = lower value
[34] = locus YJR066W, strain TOR1 (second series), stronger effect = lower value
[35] = locus YJR066W, strain TOR1, stronger effect = lower value
[36] = locus YKL048C, strain ELM1, stronger effect = lower value
[37] = locus YKL067W, strain YNK1, stronger effect = lower value
[38] = locus YKL101W, strain HSL1, stronger effect = lower value
[39] = locus YKL193C, strain SDS22, stronger effect = lower value
[40] = locus YKL203C, strain TOR2, stronger effect = lower value
[41] = locus YLR113W, strain HOG1, stronger effect = lower value
[42] = locus YLR133W, strain CKI1, stronger effect = lower value
[43] = locus YLR403W, strain SFP1, stronger effect = lower value
[44] = locus YML070W, strain DAK1, stronger effect = lower value
[45] = locus YMR001C, strain CDC5, stronger effect = lower value
[46] = locus YMR205C, strain PFK2 (second series), stronger effect = lower value
[47] = locus YNL006W, strain LST8, stronger effect = lower value
[48] = locus YNL020C, strain ARK1, stronger effect = lower value
[49] = locus YNL161W, strain CBK1, stronger effect = lower value
[50] = locus YNL183C, strain NPR1, stronger effect = lower value
[51] = locus YNL207W, strain RIO2, stronger effect = lower value
[52] = locus YNL222W, strain SSU72, stronger effect = lower value
[53] = locus YNL307C, strain MCK1 (second series), stronger effect = lower value
[54] = locus YOL136C, strain PFK27, stronger effect = lower value
[55] = locus YOR061W, strain CKA2, stronger effect = lower value
[56] = locus YOR119C, strain RIO1, stronger effect = lower value
[57] = locus YOR231W, strain MKK1, stronger effect = lower value
[58] = locus YOR329C, strain SCD5, stronger effect = lower value
[59] = locus YPL031C, strain PHO85, stronger effect = lower value
[60] = locus YPL153C, strain RAD53, stronger effect = lower value
[61] = locus YPL204W, strain HRR25, stronger effect = lower value
[62] = locus YPL209C, strain IPL1, stronger effect = lower value
[63] = locus YPL256C, strain CLN2, stronger effect = lower value
[64] = locus YPR025C, strain CCL1, stronger effect = lower value
[65] = locus YPR106W, strain ISR1, stronger effect = lower value
[66] = locus YPR111W, strain DBF20, stronger effect = lower value
[67] = strain NNK1, stronger effect = lower value
[68] = strain TSCII, stronger effect = lower value

Measured: normalized growth

CN1/C(=C/C=C/c2ccc3ccccc3[n+]2C)C=Cc2ccccc21
inactive: [3] 0.901 | [5] 0.919 | [7] 0.928 | [9] 0.912 | [14] 0.961 | [30] 0.905 | [65] 0.929 | [66] 0.902
active: [1] 0.675 | [2] 0.837 | [4] 0.893 | [6] 0.903 | [8] 0.362 | [10] 0.653 | [11] 0.185 | [12] 0.889 | [13] 0.581 | [15] 0.226 | [16] 0.204 | [17] 0.18 | [18] 0.684 | [19] 0.603 | [20] 0.883 | [21] 0.217 | [22] 0.885 | [23] 0.215 | [24] 0.212 | [25] 0.148 | [26] 0.177 | [27] 0.182 | [28] 0.224 | [29] 0.132 | [31] 0.208 | [32] 0.174 | [33] 0.828 | [34] 0.196 | [35] 0.197 | [36] 0.291 | [37] 0.162 | [38] 0.199 | [39] 0.655 | [40] 0.209 | [41] 0.29 | [42] 0.341 | [43] 0.0454 | [44] 0.209 | [45] 0.816 | [46] 0.325 | [47] 0.793 | [48] 0.243 | [49] 0.658 | [50] 0.197 | [51] 0.528 | [52] 0.708 | [53] 0.189 | [54] 0.188 | [55] 0.181 | [56] 0.221 | [57] 0.198 | [58] 0.702 | [59] 0.198 | [60] 0.178 | [61] 0.177 | [62] 0.748 | [63] 0.25 | [64] 0.821 | [67] 0.536 | [68] 0.604

N#C/C(=C\c1c[nH]c2ccccc12)C(=O)c1ccc(O)c(O)c1
inactive: locus YAL013W, strain DEP1, stronger effect = lower value 1.02 | locus YAL040C, strain CLN3, stronger effect = lower value 0.987 | locus YCL061C, strain MRC1 (second series), stronger effect = lower value 1.02 | locus YDR150W, strain NUM1, stronger effect = lower value 1.01 | locus YDR363W, strain ESC2, stronger effect = lower value 1.03 | locus YER002W, strain NOP16, stronger effect = lower value 1.01 | locus YGR078C, strain PAC10, stronger effect = lower value 1.02 | locus YJR075W, strain HOC1, stronger effect = lower value 0.996 | locus YMR307W, strain GAS1, stronger effect = lower value 1.03 | locus YNL175C, strain NOP13, stronger effect = lower value 1 | locus YNL197C, strain WHI3, stronger effect = lower value 1.02 | locus YNL224C, strain SQS1, stronger effect = lower value 1 | locus YNL322C, strain KRE1, stronger effect = lower value 1 | locus YOR083W, strain WHI5 (second series), stronger effect = lower value 0.973 | locus YPL241C, strain CIN2, stronger effect = lower value 1.02

O=C1Nc2ccccc2/C1=C\c1cccc2ccccc12
active: [26] 0.663 | [41] 0.667 | [63] 0.694
inactive: [1] 0.97 | [2] 0.955 | [3] 0.971 | [4] 0.97 | [5] 0.977 | [6] 0.963 | [7] 0.972 | [8] 0.985 | [9] 0.969 | [10] 0.965 | [11] 0.815 | [12] 0.976 | [13] 0.982 | [14] 0.96 | [15] 0.773 | [16] 0.777 | [17] 0.809 | [18] 0.98 | [19] 0.964 | [20] 0.972 | [21] 0.904 | [22] 0.972 | [23] 0.792 | [24] 0.807 | [25] 0.708 | [27] 0.73 | [28] 0.741 | [29] 0.668 | [30] 0.968 | [31] 0.718 | locus YJL128C, strain PBS2, stronger effect = lower value 0.914 | [32] 0.796 | [33] 0.966 | [34] 0.738 | [35] 0.798 | [36] 0.886 | [37] 0.855 | [38] 0.816 | [39] 0.968 | [40] 0.857 | [42] 0.803 | [43] 0.727 | [44] 0.803 | [45] 0.957 | [46] 0.862 | locus YMR277W, strain FCP1, stronger effect = lower value 0.963 | [47] 0.964 | [48] 0.784 | [49] 0.96 | [50] 0.784 | [51] 0.958 | [52] 0.971 | [53] 0.752 | locus YOL078W, strain AVO1, stronger effect = lower value 0.973 | [54] 0.808 | [55] 0.867 | [56] 0.885 | [57] 0.807 | [58] 0.966 | [59] 0.738 | [60] 0.78 | [61] 0.699 | [62] 0.967 | [64] 0.972 | [65] 0.959 | [66] 0.949 | [67] 0.953 | [68] 0.965
